Holding throughout (assay): NCI-60 one-dose screen, 48 h (100 = growth as untreated, 0 = no growth, -100 = all killed)
Details in all cases: 10 µM unless noted

The subject of experiment [1] is HCT-15 colon.
Experiment [2] relates to HT29 colon.
The subject of experiment [3] is SNB-75 CNS.
For experiment [4], the system named is SNB-19 CNS.
Experiment [5] concerns U251 CNS.
In experiment [6] the test system is PC-3 prostate.
The subject of experiment [7] is SK-MEL-5 melanoma.
Experiment [8] relates to UACC-62 melanoma.
Experiment [9] concerns LOX IMVI melanoma.
Experiment [10] deals with SK-MEL-28 melanoma.

About 83,000 compounds went through this panel and 20% of them were active in at least one assay; those are over-represented in the sample as a whole.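 Method: cells in 96-well plates; compound added at one concentration; 48 h incubation; percent growth measured; values under 10 scored active.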 A number with no mark means an inactive call. The source made the active and inactive calls.

In the case of `O=C1Nc2ccc(Br)cc2C1=N/C=c1\[nH]c(=O)/c(=C/c2ccc(Cl)cc2)s1`, the growth in experiment [1] is 90.3%; in [2], 97.9%; in experiment [3], 93.9%; in [4] it was 94%; in experiment [5] it was 83.7%; in experiment [6], 92%. Also, the growth in [7] is 99.1%; in [8], 91.2%; in experiment [9], 103%; in [10], 105%.
Consider `COc1cccc2nc(Nc3ccc(NC(=O)c4ccc5ncccc5c4)cc3)ccc12`, for which the growth in experiment [1] is 51.5%; in experiment [2] it was 63.3%; in experiment [3] it was 80.8%; in [4], 90.3%; in [5], 61.8%; in [6], 52.3%. In addition, the growth in [7] was 80.7%; in experiment [8], 97.4%; in [9], 84.6%; in experiment [10] it was 73.8%.
For `O=C1Nc2cc(Cl)ccc2Oc2cc(Oc3ccccc3)ccc21`, the growth was 46.7% in experiment [1]; 17.4% in experiment [2]; 50.9% in experiment [3]; 72.7% in experiment [4]; 74.1% in [5]; 75.2% in experiment [6]. Besides, the growth in experiment [7] is 34.5%; in experiment [8], 59.6%; in experiment [9] it was 51.5%; in [10], 71%.
On to `Cn1c(C(N)=O)cc2c1-c1nc(NC3CCCCC3)ncc1CCC2`, for which the growth in [1] is 90.5%; in [2] it was 91.4%; in experiment [3] it was 104%; in experiment [4], 81.9%; in [5], 83.8%; in [6] it was 94.8%. In addition, the growth in experiment [7] was 95%; in experiment [8], 103%; in experiment [9], 89.6%; in [10], 97.4%.
As to `NC(=O)c1cccc(N2Cc3ccccc3OC3=C2C(=O)c2c(O)ccc(O)c2C3=O)c1`, the growth in experiment [1] was -49.7% (active); in [2] it was -55.8% (active); in [3], 6.48% (active); in experiment [4] it was 1% (active); in experiment [5], -7.38% (active); in experiment [6], -44.5% (active). Besides, the growth in experiment [7] is -7.12% (active); in experiment [8] it was -86.1% (active); in experiment [9], -63.5% (active); in experiment [10], -85.6% (active).
`CCc1c(C(=O)Nc2ccc3ccccc3c2)[nH]c(C)c1C(C)=O`: the growth was 79.1% in experiment [1]; 93.7% in [2]; 84.4% in experiment [3]; 110% in experiment [4]; 98.3% in [5]; 74% in experiment [6]. The growth was 77.4% in [7], 87.2% in [8], 96.3% in experiment [9] and 97.8% in experiment [10].
Take `O=C(c1ccccc1)C(Cl)C(Cl)c1ccccc1` (stereo not given): the growth was -7.84% (active) in [1]; 20.4% in experiment [2]; 70.7% in experiment [3]; 92% in experiment [4]; 78% in [5]; 83% in [6]. Besides, the growth in experiment [7] was 88.8%; in experiment [8] it was 0.557% (active); in experiment [9], -64.9% (active); in experiment [10], 67.3%.
On to `C=CCN=C1NC(=O)/C(=C/c2cc(C(C)(C)C)c(O)c(C(C)(C)C)c2)S1`, for which the growth in [1] was 42.1%; in experiment [2] it was 26.9%; in [3], 88.8%; in experiment [4] it was 83.6%; in experiment [5] it was 77%; in [6] it was 62.4%. Also, the growth is 49.3% in [7], 63.8% in [8], 70.8% in experiment [9] and 73.3% in [10].
On to `O=C(Nc1cccc(Cl)c1)c1cc([N+](=O)[O-])ccc1O`, for which the growth in experiment [1] was 61.7%; in experiment [2] it was 49.8%; in experiment [3], 67.8%; in experiment [4] it was 53.3%; in experiment [5], 47.5%; in [6] it was 35.4%. In addition, the growth was 16.7% in [7], 18% in experiment [8], 34% in [9] and 28.6% in experiment [10].
As for `COc1ccc(/C=C2\CCCC3=C2NC(C)=NC3c2ccc(OC)c(OC)c2)cc1OC` (stereo not given), the growth is -61.7% (active) in experiment [1]; -2.36% (active) in [2]; 35.2% in experiment [3]; 60.4% in experiment [4]; 18.3% in experiment [5]; 32% in [6]. The growth in [7] was 6.23% (active); in experiment [8], 10.9%; in experiment [9], -72.7% (active); in experiment [10], 23%.
On to `Cc1cc(Nc2nc(-c3ccc(F)cc3)nc3ccccc23)n[nH]1`, for which the growth is 33.9% in experiment [1]; 22.5% in experiment [2]; -21% (active) in experiment [3]; 80.2% in [4]; 88.4% in [5]; 56.5% in [6]. The growth in [7] was 73.7%; in [8], 40.8%; in [9], 32.6%; in experiment [10], 56.3%.
For `O=c1oc2cc(OS(=O)(=O)c3ccccc3)c(Cl)cc2c2c1CCCCCC2`, the growth in experiment [1] was 84.6%; in [2], 67.7%; in [3], 83.1%; in experiment [4], 93.3%; in experiment [5], 87.5%; in experiment [6] it was 73.9%. The growth in experiment [7] is 77.9%; in [8], 70.3%; in experiment [9], 90.1%; in experiment [10], 91.2%.
On to `CNC(=O)Cc1nc(-c2cccc(NS(=O)(=O)c3c(F)cccc3F)c2F)c(-c2ccnc(Nc3ccccc3)n2)s1`, for which the growth in experiment [1] is 72.1%; in experiment [2], 6.8% (active); in [3], 58.2%; in experiment [4], 75.4%; in [5], 86.6%; in experiment [6], 81.8%. For the same molecule, the growth in experiment [7] was 63.2%; in [8], 5.51% (active); in experiment [9], 9.18% (active); in [10], 15.2%.
Consider `COc1ccc(/C(=N/O)c2cc(OC)c(OC)c(OC)c2)c(OC)c1N`, for which the growth is 24.5% in [1]; 13.7% in experiment [2]; 8.03% (active) in experiment [3]; 45.2% in [4]; 27.5% in experiment [5]; 19.2% in [6]. Besides, the growth in experiment [7] is 14.4%; in [8] it was 31.7%; in experiment [9], 45%; in experiment [10] it was 59.2%.

Source of the values: PubChem BioAssay (NCI).
